Molecules are shown by their SMILES. Results filed as inconclusive are left out. Activity calls are given as the source filed them. Calls come from the whole dose curve.

Peroxisome proliferator-activated receptor delta (Homo sapiens), sequence (Q03181 whole entry, looked up): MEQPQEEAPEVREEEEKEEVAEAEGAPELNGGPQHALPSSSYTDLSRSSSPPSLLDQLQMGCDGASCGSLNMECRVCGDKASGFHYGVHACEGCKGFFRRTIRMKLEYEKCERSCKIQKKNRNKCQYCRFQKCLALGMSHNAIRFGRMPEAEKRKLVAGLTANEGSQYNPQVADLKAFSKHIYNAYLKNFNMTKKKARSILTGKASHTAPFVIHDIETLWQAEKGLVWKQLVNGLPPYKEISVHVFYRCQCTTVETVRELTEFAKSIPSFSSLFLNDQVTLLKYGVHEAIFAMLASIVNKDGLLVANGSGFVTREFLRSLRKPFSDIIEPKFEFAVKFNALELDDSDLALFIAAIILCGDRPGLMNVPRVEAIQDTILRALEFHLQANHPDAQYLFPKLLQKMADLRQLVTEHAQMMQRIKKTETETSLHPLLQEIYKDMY

The assay addresses Peroxisome proliferator-activated receptor delta (Homo sapiens) (UniProt Q03181). In words: qHTS assay for small molecule agonists of peroxisome proliferator-activated receptor delta signaling (AID 588534). Particulars: HEK293T PPARdelta-UAS-bla, beta-lactamase ratio, 18 h; series mostly up to 76.7 µM. The method in brief:
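EC50 and efficacy values derive from Hill fits of a concentration series in a beta-lactamase reporter cell assay. Exposure is 18 hrs at 37 C, with CCF4 fluorescence as the readout.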
(In general: In qHTS, concentration-response curves come from the screen itself.)
Regarding `Cc1ccc(C(C)(C)C)cc1`, the outcome was inactive.

In the case of `c1ccc(Nc2ccccc2)cc1`, the result was inactive.

As for `Clc1nc(Cl)c(Cl)c(Cl)c1Cl`, the result was inactive.

For `O=C(Cl)c1ccc([N+](=O)[O-])cc1`, the result was inactive.

As to `OC1CCCCCCCCCCC1`, the outcome was inactive.

Consider `C=C(C)C(=O)OCCCCCCCCCCCC`, for which the result was inactive.

Take `CCCCOCCOCCOCCO`: the outcome was inactive.

As for `C=CCCCC`, the outcome was inactive.

Regarding `Cc1ccc(S(=O)(=O)Oc2ccc(N=Nc3ccc(-c4ccc(N=Nc5c(O)ccc6cc(S(=O)(=O)O)cc(S(=O)(=O)O)c56)c(C)c4)cc3C)cc2)cc1`, the result was inactive.

Turning to `ClCCl`, the outcome was inactive.

Take `CC(C)(O)C(=O)O`: the outcome was inactive.

On to `O=[N+]([O-])c1ccc(F)cc1F`, for which the outcome was inactive.

Take `CCCOCC(C)OCC(C)O` (stereo not given): the result was inactive.

For `COCCOC(=O)c1ccccc1C(=O)OCCOC`, the result was inactive.

As for `CC(=O)Nc1cccc(C)c1`, the result was inactive.

Turning to `CCCCOCCOCCSC#N`, the result was inactive.

On to `CC1(N)CCC(C(C)(C)N)CC1` (stereo not given), for which the outcome was inactive.

Regarding `Cc1ccc(S(=O)(=O)NCl)cc1`, the result was inactive.

In the case of `COc1nc(C)nc(NC(=O)NS(=O)(=O)c2ccccc2OCCCl)n1`, the outcome was inactive.

Take `CCSC(=O)N(CC(C)C)CC(C)C`: the outcome was inactive.

Regarding `CCCCCc1ccc(N)cc1`, the result was inactive.

Turning to `CCC=O`, the result was inactive.

For `Nc1ccc2c(c1)C(=O)c1ccccc1C2=O`, the outcome was inactive.

For the molecule `O=C(OCC1CCC2OC2C1)C1CCC2OC2C1` (stereo not given), the outcome was inactive.

For `CC1(C)CC(OC(=O)CCCCCCCCC(=O)OC2CC(C)(C)NC(C)(C)C2)CC(C)(C)N1`, the outcome was inactive.

As for `O=C(Cl)c1cc(Cl)cc(Cl)c1`, the result was inactive.

As for `CCOC(C)=O`, the outcome was inactive.

Turning to `OCCNCCO`, the outcome was inactive.

As to `CC(=O)OC1CC(C)OC(C)O1` (stereo not given), the outcome was inactive.

In the case of `CCCOCC(C)O` (stereo not given), the result was inactive.

As to `O=[N+]([O-])c1ccc2c(c1)Cc1ccccc1-2`, the outcome was inactive.

As to `CCCCCCCCO`, the outcome was inactive.

Consider `Clc1cc(Cl)c(Cl)cc1Cl`, for which the result was inactive.

Consider `O=C1CCCC/C=C/CCCCCCCCCO1`, for which the result was inactive.

Turning to `S=C(NC1CCCCC1)NC1CCCCC1`, the result was inactive.

For the molecule `C=Cc1ccccc1C=C`, the outcome was inactive.

In the case of `Cc1cc(C)cc(O)c1`, the outcome was inactive.

As for `Cc1cccc2sc(N)nc12`, the result was inactive.

In the case of `C=C(C)C(=O)OCCC[Si](OC)(OC)OC`, the result was inactive.

As for `CCCCC(CC)CN1C(=O)C2C3C=CC(C3)C2C1=O` (stereo not given), the result was inactive.

(Values after PubChem BioAssay (NCATS).)
